Results published in the supplement of paper PMC12494721.
Structures can show the parent of a compound that is named as a salt.

tested on: Klebsiella aerogenes DSM 30053; test: fold change of Cadaverine concentration vs plate DMSO controls (fold change (ratio)); higher = more amine produced, active = hit call of the paper (significant change in both replicates, either direction); details: incubation time: 27 h, anaerobic, 37 °C;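 for the amine columns active = adjusted P below 0.05 in both replicates with a change the same way and a mean fold change under 0.8 or over 1.25; inactive = the rest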
Procedure, shortened: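 Each value is the fold change relative to DMSO-only wells on the same plate. Four gut bacterial strains were grown anaerobically in mGAM at 37 °C for 27 h in 80 µL wells, starting at OD 0.1 before a 1:1 dilution, with compounds at 20 µM final (sweeteners 50 µM). Whole cultures were extracted with cold acetonitrile/methanol containing 0.1% formic acid, centrifuged, and amines were quantified by LC–triple-quadrupole MS (dynamic MRM) against external calibration curves with within-batch drift correction. Values are means of 2 biological replicates.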

Fold change of Cadaverine concentration, inactive:
CN1CCCN=C1/C=C/c1cccc(O)c1 [Oxantel pamoate] (20 µM) 1.01
COC(=O)[C@H](c1ccccc1Cl)N1CCc2sccc2C1 [Clopidogrel] (20 µM) 0.996
CCCCCCCCCCCCCCCCCCCCCC(=O)Nc1ccn([C@@H]2O[C@H](CO)[C@@H](O)[C@@H]2O)c(=O)n1 [Enocitabine] (20 µM) 1.02
CN(C)CCCN1c2ccccc2[S+]([O-])c2ccc(Cl)cc21 (stereo unspecified) [Chlorpromazine Sulfoxide] (20 µM) 0.977
CCN(CC)CCOC(=O)C1(c2ccc([N+](=O)[O-])cc2)CCCC1 [Nitrocaramiphen hydrochloride] (20 µM) 0.98
COc1ccc(CC2c3cc(OC)c(OC)cc3CC[N+]2(C)CCC(=O)OCCCCCOC(=O)CC[N+]2(C)CCc3cc(OC)c(OC)cc3C2Cc2ccc(OC)c(OC)c2)cc1OC (stereo unspecified) [Atracurium besylate] (20 µM) 1.03
O=C(O)C[C@H](O)C[C@H](O)/C=C/c1c(C2CC2)nc2ccccc2c1-c1ccc(F)cc1 [Pitavastatin calcium] (20 µM) 0.997
CC(Cc1cccc(C(F)(F)F)c1)NCCOC(=O)c1ccccc1 (stereo unspecified) [Benfluorex] (20 µM) 0.99
S=c1[nH]cnc2nc[nH]c12 [Mercaptopurine] (20 µM) 0.999
CC(C(=O)O)c1ccc(N2Cc3ccccc3C2=O)cc1 (stereo unspecified) [Indoprofen] (20 µM) 0.982
C[C@@H](O[C@H]1OCCN(Cc2n[nH]c(=O)[nH]2)[C@H]1c1ccc(F)cc1)c1cc(C(F)(F)F)cc(C(F)(F)F)c1 [Aprepitant] (20 µM) 0.993
Cc1nnc(NS(=O)(=O)c2ccc(N)cc2)s1 [Sulfamethizole] (20 µM) 0.995
O=C(Cn1c(=O)sc2ccc(Cl)cc21)N1CCN(CCO)CC1 [Tiaramide Hydrochloride] (20 µM) 0.991
Clc1ccc(COC(Cn2ccnc2)c2ccc(Cl)cc2Cl)c(Cl)c1 (stereo unspecified) [Miconazole] (20 µM) 1.01
Cc1cn[nH]c1 [Fomepizole] (20 µM) 0.986
CC[C@H]1OC(=O)[C@H](C)[C@@H](O[C@H]2C[C@@](C)(OC)[C@@H](O)[C@H](C)O2)[C@H](C)[C@@H](O[C@@H]2O[C@H](C)C[C@H](N(C)C)[C@H]2O)[C@](C)(OC)C[C@@H](C)C(=O)[C@H](C)[C@@H](O)[C@]1(C)O [Clarithromycin] (20 µM) 1.03
CCCC(=O)OCOC(=O)C1=C(C)NC(C)=C(C(=O)OC)C1c1cccc(Cl)c1Cl (stereo unspecified) [Clevidipine] (20 µM) 0.998
CC[N+](CC)(CC(=O)Nc1c(C)cccc1C)Cc1ccccc1 [Denatonium benzoate] (20 µM) 1
COc1cc(/C=C/C(=O)N2CCN(CC(=O)N3CCCC3)CC2)cc(OC)c1OC [Cinepazide maleate] (20 µM) 1.06
COC(=O)C1=C(C)NC(C)=C(C(=O)O[C@H]2CCN(Cc3ccccc3)C2)[C@H]1c1cccc([N+](=O)[O-])c1 [Barnidipine Hydrochloride] (20 µM) 1.01
COCCCOc1ccnc(C[S+]([O-])c2nc3ccccc3[nH]2)c1C (stereo unspecified) [Rabeprazole sodium salt] (20 µM) 1.03
O=C1[C@H]2CCCC[C@H]2C(=O)N1CCCCN1CCN(c2nsc3ccccc23)CC1 [Perospirone hydrochloride] (20 µM) 1.02
CC1=C(/C=C/C(C)=C/C=C/C(C)=C/C(=O)O)C(C)(C)CCC1 [Retinoic acid] (20 µM) 1.01
C[N+]1(C)CCC(OC(=O)C(O)(c2ccccc2)C2CCCC2)C1 (stereo unspecified) [Glycopyrrolate bromide] (20 µM) 1.01
COc1ccc2cc([C@H](C)C(=O)O)ccc2c1 [(S)-Naproxen] (20 µM) 0.988

Fold change of Cadaverine concentration, active:
CN(C)[C@@H]1C(=O)C(C(N)=O)=C(O)[C@@]2(O)C(=O)C3=C(O)c4c(O)ccc(Cl)c4[C@@H](O)[C@H]3C[C@@H]12 [Demeclocycline hydrochloride] (20 µM) 0.547
